Data on 30 molecules can be found in PubChem BioAssay (NCATS).

The structures appear in SMILES notation. Records with an inconclusive call do not appear. Entries that show only a call come without a potency. Active and inactive are the calls of the source. The call rests on the fitted dose curve; in most records, active means well fitted inhibition curve with a large enough effect; inconclusive means small, poorly fitted or top-dose-only effect; inactive means no such curve, though single readings can be large or run the other way.

Assay [1] concerns Zika virus NS2B-NS3 protease (unlinked complex). Put plainly: Primary screen GU Rhodamine qHTS for Zika virus inhibitors: Unlinked NS2B-NS3 protease assay (AID 1347159). Further: nearly all actives have a fitted effect of over 60% in size. Further: potency means the concentration at half of the fitted maximal effect. The essentials:
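Noncovalent NS2B hydrophilic domain–NS3 protease domain complex (25 nM) preincubated 15 min at room temperature with compounds (up to 114 microM) in 10 mM Tris-HCl pH 8.0, 0.01% Tween 20; 1.5 microM Rhodamine110 substrate added, fluorescence change over 15 min fitted to Hill equation.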
In general terms: Quantitative high-throughput screening tests each substance at several concentrations.

Assay [2] relates to Zika virus NS2B-NS3 protease (linked construct). Put plainly: Primary screen NINDS Rhodamine qHTS for Zika virus inhibitors (AID 1347160). Further: nearly all actives have a fitted effect of over 55% in size. The essentials: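 Purified linked NS2B-NS3 protease (NS2B hydrophilic domain joined to NS3 protease by flexible linker), 25 nM in 10 mM Tris-HCl pH 8.0, 0.01% Tween 20. Compounds titrated, 15 min preincubation at room temperature; 1.5 microM Rhodamine110 substrate, FITC fluorescence change over 15 min.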

`CC(=O)C1=CCC2C3CC=C4CC(O)CC(O)C4(C)C3C(O)CC12C` (stereo not given): the Potency result in assay [1] and in assay [2] was “inactive” in each case.

As to `Cc1cc2occ(CN(C)CCN(C)Cc3cn(-c4cccc(C(F)(F)F)c4)c4ccccc34)c(=O)c2cc1C`, the Potency entry in assay [1] and in assay [2] was “inactive” throughout.

As for `Cn1cc(-c2ccc(F)c(C(F)(F)F)c2)nc1C1CCN(c2ncnc3[nH]ncc23)CC1`, the Potency result in assay [1] and in assay [2] was “inactive” each time.

As for `CC(=O)N1CCN(CCOc2ccc(C3CCN(C4=Nn5c(nnc5C(F)(F)F)CC4)CC3)cc2)CC1`, the Potency entry in assay [1] and in assay [2] was “inactive” each time.

As to `COc1cc(O)cc(OC2OC(CO)C(O)C(O)C2O)c1` (stereo not given), the Potency result in assay [1] and in assay [2] was “inactive” in each case.

Take `C[C@H](Nc1cc2c(-c3ccc4c(c3)OCO4)noc2cn1)c1ccccc1`: the Potency entry in assay [1] and in assay [2] was “inactive” in each case.

Turning to `CCOc1ccc(Cc2nc(-c3c(C)nc4ccccn34)cs2)cc1`, the Potency result in assay [1] and in assay [2] was “inactive” each time.

Take `CC1(C)CC[C@]23CO[C@@]4(CCC5[C@@]6(C)CC[C@H](O[C@@H]7OC[C@H](O[C@@H]8O[C@H](CO)[C@@H](O)[C@H](O)[C@H]8O[C@@H]8OC[C@@H](O)[C@H](O)[C@H]8O)[C@H](O)[C@H]7O[C@@H]7O[C@H](CO)[C@@H](O)[C@H](O)[C@H]7O)[C@@](C)(CO)C6CC[C@@]5(C)[C@]4(C)C[C@H]2O)[C@@H]3C1` (stereo not given in full): the Potency entry in assay [1] and in assay [2] was “inactive” in each case.

As for `FC(F)(F)c1ccc(/C=C/c2nc(COc3ccc(CCCCn4ccnn4)cc3)co2)cc1`, the Potency entry in assay [1] and in assay [2] was “inactive” each time.

For `CC(C)CCNc1ncccc1C(=O)N1CCN(Cc2ccccc2)CC1`, the Potency result in assay [1] and in assay [2] was “inactive” each time.

As for `CCN1C(C)(C)CC(Oc2ccc(C(=O)Nc3ccc(NC(=O)Nc4cc(C(C)(C)C)on4)cc3)nc2)CC1(C)C`, the Potency result in assay [1] and in assay [2] was “inactive” in each case.

Take `CC(C)(O)C1CC(=O)C2(C)C(CCC3(C)C(c4ccoc4)OC(=O)C4OC432)C12CCC(=O)OC2` (stereo not given): the Potency result in assay [1] and in assay [2] was “inactive” throughout.

Take `O=C(CNC(=O)c1cccc(C(F)(F)F)c1)N[C@@H]1CCN(Cc2ccc(Cl)cc2)C1`: the Potency result in assay [1] and in assay [2] was “inactive” each time.

Turning to `COc1cc2c(cc1NS(=O)(=O)c1ccc(Br)cc1C)n(C)c(=O)n2C`, the Potency result in assay [1] and in assay [2] was “inactive” throughout.

`O=C(C(Cc1cccc(C(F)(F)F)c1)NS(=O)(=O)c1cc(F)c2c(c1)CCNC2)N1CCCC1` (stereo not given): the Potency result in assay [1] and in assay [2] was “inactive” each time.

With `COC1=CC(=O)O/C1=C(/OC)[C@@H]1O[C@H]1c1ccccc1`, the Potency result in assay [1] and in assay [2] was “inactive” throughout.

As for `NCC(CNc1nc(Nc2cccc(NC(=O)N3CCCC3)c2)ncc1I)C(=O)c1cccs1` (stereo not given), the Potency result in assay [1] and in assay [2] was “inactive” in each case.

`Cn1c(=O)c2c(ncn2Cc2ccc(C(C)(C)C)cc2)n(C)c1=O`: the Potency entry in assay [1] and in assay [2] was “inactive” in each case.

With `OC(c1ccc(-c2ccc(CN3CCN(Cc4ccncc4)CC3)cc2)c(F)c1)(C(F)(F)F)C(F)(F)F`, the Potency entry in assay [1] and in assay [2] was “inactive” each time.

For `CC(C)(O)c1ccc2c(c1)ncn2-c1cccc(-c2ccccc2C#N)c1`, the Potency entry in assay [1] and in assay [2] was “inactive” each time.

`CC(C)n1cnc2c(-c3cnc(N)nc3)nc(N3CCOCC3)nc21`: the Potency entry in assay [1] and in assay [2] was “inactive” throughout.

In the case of `COC(=O)C[C@H]1C(C)(C)[C@H](OC(=O)c2ccccc2)C2CC3=C4CC(=O)O[C@@H](c5ccoc5)[C@]4(C)CCC3[C@@]1(C)C2=O` (stereo not given in full), the Potency result in assay [1] and in assay [2] was “inactive” in each case.

Turning to `CCC(CC)Nc1nc(C)c(-c2ccc(OC(F)(F)F)cc2OC)nc1OC`, the Potency result in assay [1] and in assay [2] was “inactive” throughout.

As to `Nc1nc(Nc2ccc3c(c2)CCC(N2CCCC2)CC3)nn1-c1cc2c(nn1)-c1ccccc1CCC2` (stereo not given), in assay [1], the Potency was 50.1 µM (active). Moreover, the Potency entry in assay [2] is “inactive”.

In the case of `C=C(C)[C@@H]1CC[C@]2(C(=O)O)CC[C@]3(C(=O)O)[C@H](CCC4[C@@]5(C)CCC(=O)C(C)(C)C5CC[C@]43C)C12` (stereo not given in full), the Potency entry in assay [1] and in assay [2] was “inactive” throughout.

For the molecule `C=CC(C)(O)CC/C=C(/C)COC(=O)C(C)C1CCC(C)(C=C)O1` (stereo not given), the Potency entry in assay [1] and in assay [2] was “inactive” throughout.

In the case of `O=C(CSc1nc2ccccc2c(=O)n1-c1ccccc1)Nc1ccc2c(c1)CCC2`, the Potency entry in assay [1] and in assay [2] was “inactive” each time.

As for `Oc1ccc(-c2cnc3ccc(NCc4ccco4)nn23)cc1`, the Potency result in assay [1] and in assay [2] was “inactive” each time.

As to `O=C(O)CCc1nccc2c1[nH]c1ccccc12`, the Potency entry in assay [1] and in assay [2] was “inactive” throughout.

For the molecule `CC(=O)O[C@H]1CC2C(COC(=O)CC(C)C)=CO[C@@H](OC(=O)CC(C)C)C2[C@]12CO2` (stereo not given in full), the Potency entry in assay [1] and in assay [2] was “inactive” in each case.
